Reference: PubChem BioAssay (EPA / NIEHS)
Several values for one entry are separate records, joined by “and”; a condition that tells them apart may be missing. Equal values may be shown once. The source holds several records for some structures; these can differ, active in one and inactive in another. Activity calls are given as the source filed them. How the source made its calls: active means hit-call score of the fitted dose curve at least 0.9, where 1 is the maximum; inactive means score below 0.9.

Tests used:
[1] = read-out: Interleukin-1 alpha (IL1a), IL1A (gene 3552); assay: BSK_KF3CT_IL1a: BioMAP Diversity Plus: KF3CT Assay for Interleukin-1 alpha (IL1a) Biomarker Activity (AID 2283070); details: primary human keratinocytes with fibroblasts; actives raise or lower the signal
How it was run: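 Readout is IL-1a level by ELISA, compared bidirectionally with DMSO as baseline. Cells: human keratinocytes co-cultured with foreskin fibroblasts, harvested 24 h post-dose.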

[2] = read-out: TIMP metallopeptidase inhibitor 2 (TIMP2), TIMP2 (gene 7077); assay: BSK_KF3CT_TIMP2: BioMAP Diversity Plus: KF3CT Assay for TIMP metallopeptidase inhibitor 2 (TIMP2) Biomarker Activity (AID 2283071); details: primary human keratinocytes with fibroblasts; actives raise or lower the signal
How it was run: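 Measurements come from ELISA detection of TIMP-2 at 24 hours in a dosed human keratinocyte and foreskin fibroblast co-culture. DMSO serves as negative control and baseline.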

[3] = read-out: Transforming growth factor beta 1 (TGFb1), TGFB1 (gene 7040); assay: BSK_KF3CT_TGFb1: BioMAP Diversity Plus: KF3CT Assay for Transforming growth factor beta 1 (TGFb1) Biomarker Activity (AID 2283072); details: primary human keratinocytes with fibroblasts; actives raise or lower the signal
How it was run: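 TGF-b1 ELISA on a 24 h dosed co-culture of human keratinocytes and foreskin fibroblasts; cytotoxicity tracked in parallel cultures by SRB staining.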

[4] = read-out: Matrix Metallopeptidase 9 (MMP9), MMP9 (gene 4318); assay: BSK_KF3CT_MMP9: BioMAP Diversity Plus: KF3CT Assay for Matrix Metallopeptidase 9 (MMP9) Biomarker Activity (AID 2283074); details: primary human keratinocytes with fibroblasts; actives raise or lower the signal;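 on AC50: MMP9 protein level quantified by ELISA in the co-culture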
How it was run: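 Values come from bidirectional fitting relative to DMSO of MMP-9 levels, which were measured by ELISA. Measurements were taken 24 h after chemical dosing of a keratinocyte and foreskin fibroblast co-culture.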

[5] = read-out: CD40, CD40 (gene 958); assay: BSK_LPS_CD40: BioMAP Diversity Plus: LPS Assay for CD40 Biomarker Activity (AID 2283076); details: primary human HUVEC with PBMC; actives raise or lower the signal
How it was run: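 Cells were dosed, incubated 24 h, then assayed for CD40 by ELISA. Gain or loss of signal was analysed relative to DMSO controls. The culture paired human umbilical vein endothelium with peripheral blood mononuclear cells.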

[6] = read-out: E-selectin (Homo sapiens) (UniProt P16581); assay: BSK_LPS_Eselectin: BioMAP Diversity Plus: LPS Assay for Eselectin Biomarker Activity (AID 2283077); details: primary human HUVEC with PBMC; actives raise or lower the signal
How it was run: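 Primary human vascular co-culture (endothelium plus PBMC) was dosed with chemical, then E-selectin quantified by ELISA at 24 h. Endpoint values derive from bidirectional curve fitting relative to DMSO.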

[7] = BSK_LPS_SRB: Viability Assessment in the BioMAP Diversity Plus: LPS Assay (AID 2283079); details: primary human HUVEC with PBMC;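 further: total protein by sulforhodamine B absorbance as a cytotoxicity measure; measured one day after compound addition; fitted in both directions against DMSO so loss or gain of signal counts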
How it was run: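 Readout is SRB absorbance at 560 nm (0.1% stain, TCA-fixed parallel cultures) as a total-protein cytotoxicity measure. Cells: primary human umbilical vein endothelium plus peripheral blood mononuclear cells, 24 h after chemical exposure; DMSO served as baseline.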

[8] = read-out: Interleukin-1 alpha (IL1a), IL1A (gene 3552); assay: BSK_LPS_IL1a: BioMAP Diversity Plus: LPS Assay for Interleukin-1 alpha (IL1a) Biomarker Activity (AID 2283080); details: primary human HUVEC with PBMC; actives raise or lower the signal
How it was run: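 ELISA read-out of IL-1 alpha from a human primary vascular co-culture (endothelium plus PBMC) under LPS, sampled 24 hours post-dosing. Activity was fitted in both directions relative to DMSO controls.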

[9] = read-out: Monocyte Chemoattractant Protein-1 (MCP1), CCL2 (gene 6347); assay: BSK_LPS_MCP1: BioMAP Diversity Plus: LPS Assay for Monocyte Chemoattractant Protein-1 (MCP1) Biomarker Activity (AID 2283081); details: primary human HUVEC with PBMC; actives raise or lower the signal;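 on AC50: secreted MCP-1 protein quantified by ELISA in culture supernatant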
How it was run: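 Human endothelial–PBMC co-cultures were dosed with chemical, then LPS-driven MCP-1 levels were quantified by ELISA at 24 h. Activity in either direction was fitted versus DMSO negative control.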

[10] = BSK_LPS_PGE2: BioMAP Diversity Plus: LPS Assay for Prostaglandin E2 (PGE2) Biomarker Activity (AID 2283082); details: primary human HUVEC with PBMC; actives raise or lower the signal;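 on AC50: secreted prostaglandin E2 measured by ELISA in LPS-stimulated co-culture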
How it was run: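 Primary human endothelial cells and blood mononuclear cells, co-cultured with LPS, receive test chemical; PGE2 ELISA follows at 24 h, with SRB-stained parallel cultures flagging cytotoxicity.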

[11] = read-out: Macrophage colony-stimulating factor (MCSF), CSF1 (gene 1435); assay: BSK_LPS_MCSF: BioMAP Diversity Plus: LPS Assay for Macrophage colony-stimulating factor (MCSF) Biomarker Activity (AID 2283083); details: primary human HUVEC with PBMC; actives raise or lower the signal
How it was run: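 ELISA readout of M-CSF after 24 h compound exposure in a human endothelial/PBMC co-culture. Activity, in either direction, is fitted relative to DMSO vehicle.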

[12] = read-out: Tissue Factor, F3 (gene 2152); assay: BSK_LPS_TissueFactor: BioMAP Diversity Plus: LPS Assay for Tissue Factor Biomarker Activity (AID 2283084); details: primary human HUVEC with PBMC; actives raise or lower the signal
How it was run: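 ELISA signal for cell-surface Tissue Factor (CD142) was read 24 h after compound dosing of an LPS-stimulated human endothelial–PBMC primary co-culture. Gain or loss of signal was scored relative to DMSO.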

[13] = read-out: Tumor necrosis factor (Homo sapiens) (UniProt P01375); assay: BSK_LPS_TNFa: BioMAP Diversity Plus: LPS Assay for Tumour Necrosis Factor alpha (TNFa) Biomarker Activity (AID 2283085); details: primary human HUVEC with PBMC; actives raise or lower the signal;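 on AC50: TNFa protein level quantified by ELISA in the co-culture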
How it was run: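 ELISA-based TNFa endpoint in a human endothelial–PBMC co-culture sampled 24 h post-exposure. Curves were fitted in both directions using DMSO as baseline of activity.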

[14] = read-out: Vascular cell adhesion molecule 1 (VCAM1), VCAM1 (gene 7412); assay: BSK_LPS_VCAM1: BioMAP Diversity Plus: LPS Assay for Vascular cell adhesion molecule 1 (VCAM1) Biomarker Activity (AID 2283086); details: primary human HUVEC with PBMC; actives raise or lower the signal
How it was run: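 Measured by ELISA: VCAM-1 in LPS-activated HUVEC/PBMC co-cultures 24 h after treatment. Values reflect bidirectional fitting with DMSO as baseline.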

[15] = read-out: CD38, CD38 (gene 952); assay: BSK_SAg_CD38: BioMAP Diversity Plus: SAg Assay for CD38 Biomarker Activity (AID 2283087); details: primary human HUVEC with PBMC; actives raise or lower the signal
How it was run: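 Measures CD38 on a human endothelial/PBMC co-culture driven by SEB and TSST-1, 24 h after compound exposure, using ELISA with fluorescence detection; DMSO defines baseline for bidirectional curve fitting.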

[16] = read-out: CD40, CD40 (gene 958); assay: BSK_SAg_CD40: BioMAP Diversity Plus: SAg Assay for CD40 Biomarker Activity (AID 2283088); details: primary human HUVEC with PBMC; actives raise or lower the signal
How it was run: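 Compounds were dosed onto a human primary endothelial–PBMC co-culture, and after 24 h CD40 was quantified by ELISA using a fluorescence signal. Activity in either direction was fitted relative to DMSO.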

[17] = read-out: CD69, CD69 (gene 969); assay: BSK_SAg_CD69: BioMAP Diversity Plus: SAg Assay for CD69 Biomarker Activity (AID 2283089); details: primary human HUVEC with PBMC; actives raise or lower the signal;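 on AC50: cell surface CD69 protein quantified by ELISA with fluorescence detection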
How it was run: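 Endothelial/PBMC co-culture; chemical added; 24 h incubation; CD69 ELISA with fluorescence detection; bidirectional fit vs DMSO.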

[18] = read-out: urokinase plasminogen activator (uPA), PLAU (gene 5328); assay: BSK_KF3CT_uPA: BioMAP Diversity Plus: KF3CT Assay for urokinase plasminogen activator (uPA) Biomarker Activity (AID 2283075); details: primary human keratinocytes with fibroblasts; actives raise or lower the signal
How it was run: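 Values derive from bidirectional fitting against DMSO controls. Keratinocyte/foreskin fibroblast co-cultures received chemical; 24 h later uPA was detected by ELISA, with SRB total-protein staining in parallel wells for overt cytotoxicity.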

[19] = read-out: Interleukin-8 (IL8), CXCL8 (gene 3576); assay: BSK_LPS_IL8: BioMAP Diversity Plus: LPS Assay for Interleukin-8 (IL8) Biomarker Activity (AID 2283078); details: primary human HUVEC with PBMC; actives raise or lower the signal
How it was run: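 Readout is IL-8 by ELISA, taken 24 h after compounds were added to LPS-stimulated endothelial/PBMC co-cultures. Both increases and decreases relative to DMSO control were scored through bidirectional fitting.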

[20] = read-out: C-C motif chemokine 2 (Homo sapiens) (UniProt P13500); assay: BSK_KF3CT_MCP1: BioMAP Diversity Plus: KF3CT Assay for Monocyte Chemoattractant Protein 1 (MCP1/CCL2) Biomarker Activity (AID 2283073); details: primary human keratinocytes with fibroblasts; actives raise or lower the signal
How it was run: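 ELISA readout of MCP-1 after 24 h chemical dosing of a human skin primary co-culture of keratinocytes and foreskin fibroblasts. Activity was fitted in both directions against DMSO.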

Measured: AC50

Tumor necrosis factor (Homo sapiens), sequence (P01375 whole entry, looked up): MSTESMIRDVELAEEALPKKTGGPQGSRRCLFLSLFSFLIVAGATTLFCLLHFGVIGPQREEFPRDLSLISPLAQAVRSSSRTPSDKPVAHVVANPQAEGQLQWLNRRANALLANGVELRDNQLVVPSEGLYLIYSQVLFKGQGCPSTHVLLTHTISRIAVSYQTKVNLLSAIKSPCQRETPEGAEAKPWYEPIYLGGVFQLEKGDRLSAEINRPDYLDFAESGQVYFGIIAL
E-selectin (Homo sapiens), sequence (P16581 whole entry, looked up): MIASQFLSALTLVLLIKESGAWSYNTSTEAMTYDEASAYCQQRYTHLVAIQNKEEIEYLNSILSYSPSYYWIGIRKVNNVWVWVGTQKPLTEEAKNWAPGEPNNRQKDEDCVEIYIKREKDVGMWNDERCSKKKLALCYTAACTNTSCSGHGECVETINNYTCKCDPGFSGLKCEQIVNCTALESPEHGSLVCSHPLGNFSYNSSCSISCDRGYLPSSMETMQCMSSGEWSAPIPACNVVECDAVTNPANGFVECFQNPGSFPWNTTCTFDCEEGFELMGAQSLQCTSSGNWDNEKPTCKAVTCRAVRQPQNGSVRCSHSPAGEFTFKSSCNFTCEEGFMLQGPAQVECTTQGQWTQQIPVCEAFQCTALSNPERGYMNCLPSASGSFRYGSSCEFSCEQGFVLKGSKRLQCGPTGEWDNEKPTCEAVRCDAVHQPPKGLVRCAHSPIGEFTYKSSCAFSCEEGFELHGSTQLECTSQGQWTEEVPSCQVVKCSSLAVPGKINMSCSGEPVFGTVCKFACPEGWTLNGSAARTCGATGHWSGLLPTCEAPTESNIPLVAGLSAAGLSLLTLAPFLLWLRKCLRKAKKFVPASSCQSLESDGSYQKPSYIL

CC(c1ccc(O)cc1)(c1ccc(O)cc1)c1ccc(O)cc1
active: [2] 13.1 µM | [3] 11.4 µM | [4] 25.2 µM | [5] 20 µM | [6] 32.7 µM | [7] 23.9 µM | [9] 20 µM | [10] 34.6 µM | [11] 26.4 µM | [13] 32.6 µM | [14] 16.2 µM | [15] 24.5 µM | [16] 20.5 µM | [17] 20 µM
inactive: [1] | [8] | [12]

Oc1ccc(C(c2ccc(O)cc2)(C(F)(F)F)C(F)(F)F)cc1
active: [1] 32.1 µM | [2] 21.1 µM | [3] 23.7 µM | [4] 20 µM | [18] 34.2 µM | [6] 32.4 µM | [19] 32.1 µM | [7] 28 µM | [8] 20.2 µM | [9] 27.5 µM | [10] 19.6 µM | [11] 20.1 µM | [12] 37.9 µM | [13] 21.5 µM | [14] 23.9 µM | [15] 20.6 µM | [16] 18.3 µM | [17] 26.6 µM

O=C(O)C(F)(F)C(F)(F)C(F)(F)C(F)(F)C(F)(F)C(F)(F)C(F)(F)C(F)(F)F
active: [1] 7.86 µM and 30 µM | [4] 33.2 µM and 35.9 µM and 30 µM | [7] 53.5 µM and 55 µM | [8] 44.1 µM | [9] 47.9 µM and 58.4 µM | [10] 20 µM and 19.9 µM and 14.8 µM | [14] 51.5 µM and 54.3 µM | [15] 49.6 µM and 47 µM | [16] 30 µM | [17] 42.7 µM and 43.5 µM
inactive: [1] | [2] | [3] | [6] | [7] | [8] | [9] | [11] | [12] | [13] | [14] | [15] | [16] | [17]

Cc1cccc(C)c1N
inactive: [1] | [2] | [3] | [4] | [18] | [6] | [19] | [7] | [8] | [9] | [10] | [11] | [12] | [13] | [14] | [15] | [16] | [17]

CC(C)(O)C(=O)Nc1ccc([N+](=O)[O-])c(C(F)(F)F)c1
inactive: [1] | [2] | [3] | [4] | [18] | [6] | [7] | [8] | [9] | [12] | [13] | [14] | [15] | [16] | [17]
active: [10] 0.024 µM | [11] 23.1 µM

CCOCCOC(C)=O
inactive: [1] | [2] | [3] | [4] | [18] | [6] | [19] | [7] | [8] | [9] | [10] | [11] | [12] | [13] | [14] | [15] | [16] | [17]

CCCN(CCC)N=O
inactive: [2] | [3] | [20] | [4] | [18] | [5] | [6] | [7] | [8] | [9] | [10] | [11] | [12] | [13] | [14] | [15] | [16] | [17]

O=C(O)C(F)(F)C(F)(F)C(F)(F)C(F)(F)C(F)(F)F
inactive: [1] | [2] | [3] | [20] | [4] | [18] | [6] | [7] | [8] | [9] | [10] | [11] | [12] | [13] | [14] | [15] | [16] | [17]

O=S(=O)(O)C(F)(F)C(F)(F)C(F)(F)C(F)(F)C(F)(F)C(F)(F)F
inactive: [1] | [2] | [3] | [20] | [4] | [18] | [5] | [6] | [7] | [8] | [9] | [10] | [11] | [12] | [13] | [14] | [15] | [16] | [17]

Nc1ccc(-c2ccc(N)cc2)cc1
inactive: [1] | [2] | [3] | [4] | [18] | [6] | [19] | [7] | [8] | [9] | [11] | [12] | [13] | [14] | [15] | [16] | [17]
active: [10] 8.27 µM

CCC(=O)O[C@H]1CC[C@H]2[C@@H]3CCC4=CC(=O)CC[C@]4(C)[C@H]3CC[C@]12C
inactive: [10]
active: [1] 32.7 µM | [2] 30.7 µM | [4] 32.4 µM | [6] 29.4 µM | [8] 31.9 µM | [9] 25.5 µM | [11] 26 µM | [12] 30.8 µM | [13] 32.1 µM | [14] 30.5 µM | [15] 36 µM | [16] 31.9 µM | [17] 31.1 µM
